Experimental data: PubChem BioAssay AID1566 (Sanford-Burnham Center for Chemical Genomics, 2009)
Several values for one entry are separate records, joined by “and”; a condition that tells them apart may be missing. Equal values may be shown once. Among all 290,000 compounds or so, about 1,800 (0.62%) were called active. Rule as the data show it: active = inhibition above about 50%; inactive = the rest. Only a selection was taken, and actives are over-represented in it overall.

experiment: inhibition of NOD2-driven NF-kB reporter – cell-based, luminescence, uHTS, HEK293 (AID 1566); details: HEK293 NOD2/NF-kB luciferase reporter, at 4 µM, stronger effect = higher value

inhibition, inactive:
CN(C)S(=O)(=O)c1ccc(C(=O)Nc2cc3c(cc2C(=O)O)OCCCO3)cc1 4%
CN(C1=C(NC(=O)c2ccccc2)C(=O)c2ccccc2C1=O)C1CCS(=O)(=O)C1 (stereo not given) -12.3%
O=C(c1ccc(Cl)c([N+](=O)[O-])c1)N1CCN(c2ccccn2)CC1 6.3%
Cc1cccc(NC(=O)COC(=O)C2C3CC4OC(=O)C2C4C3)c1C (stereo not given) -27.4%
O=C(Nc1c(F)cc(F)cc1Br)c1cccnc1 -9.2%
COC(=O)c1ccc(OCC2c3cc(OC)c(OC)cc3CCN2C(C)=O)cc1 (stereo not given) 6.9%
CS(=O)(=O)c1cc([N+](=O)[O-])c(Sc2nc3ccccc3[nH]2)c([N+](=O)[O-])c1 4.3%
COc1ccccc1C(C)NCC(=O)Nc1c(F)cccc1F (stereo not given) 5.5%
CC(=O)Nc1ccc(OS(=O)(=O)c2ccc(Cl)cc2)cc1 12.5%
O=C(OC1CCCCC1)c1ccc(NC(=O)c2ccco2)cc1 -39.4%
Cc1cc(C)cc(OCC(=O)Nc2ccncc2)c1 29.4%
O=C(Nc1nncs1)C1COc2ccccc2O1 (stereo not given) -9%
CCCN(CCC)CC(O)COc1ccc2c(c1)OCO2 (stereo not given) 4.6%
COc1ccc(-c2cc(=O)oc3cc(OCC(=O)N4C[C@H]5C[C@@H](C4)c4cccc(=O)n4C5)ccc23)cc1 3.1%
O=C(O)c1cccc(NC(=O)c2cccc(S(=O)(=O)N3CCc4ccccc43)c2)c1 -26.3%
Cc1cc(C(=O)NNC(=S)NCC(C)C)no1 -0.2%
COc1ccccc1COc1ccc2c(C)c(CC(=O)O)c(=O)oc2c1C 10.3%
O=S(=O)(NCc1ccccn1)c1cc(Cl)ccc1Cl -6%
CCOc1ccccc1N1CCN(C(=O)c2c(Cl)cnn2C)CC1 9.1%
COc1ccc(-c2nn(-c3ccccc3)cc2/C=N/O)cc1 9.4%
Cc1nc2scc(C)n2c(=O)c1S(=O)(=O)NC(C)c1ccccc1 (stereo not given) 20.2%
Cc1c(Br)c([N+](=O)[O-])nn1CC(=O)Nc1ccc2nc3n(c(=O)c2c1)CCCC3 17.3%
COc1ccc(NC(=O)C(Cl)=C(Cl)Cl)cn1 -25.2%
O=C(Nc1ccc(Cl)cc1)c1ccc2ncsc2c1 -66.3%
Cc1cc2oc3c(c(=O)c2cc1C)C(c1ccc(C(C)C)cc1)N(CCCN1CCOCC1)C3=O (stereo not given) 0.6%
CCCOc1ccc(/C=N/Nc2ccccc2[N+](=O)[O-])c(O)c1 42.2%
O=S(=O)(Nc1cccc(S(=O)(=O)N2CCCCCC2)c1)c1ccccc1 16.1%
Cc1ccc(NC(=O)CCSc2nnc3ccccn23)cc1 18.1%
CC(=O)Nc1cc2nn(-c3ccccc3)nc2cc1Cl -133%
CCC(C(=O)NCCCN1CCCCCC1)n1nc(C)c2sc3ccccc3c2c1=O (stereo not given) -40.3%
COc1ccc(N2CCN(C(=O)Cn3c(=O)[nH]c4ccsc4c3=O)CC2)cc1 0.6%
COc1ccc(CCNC(=O)c2ccc3ccccc3n2)cc1OC 6.9%
O=C(N/N=C/c1ccco1)c1cccc(NC(=O)c2cccc(Cl)c2)c1 12.2%
CCn1c(SCC(=O)Nc2nc(-c3ccc(C)cc3)cs2)nnc1-c1ccccc1 29%
CCC(CC)N1CCN(S(=O)(=O)c2ccc(OC)cc2)CC1 -0.3%
O=C(COC(=O)c1ccc(Br)cc1)NC1CCCC1 10.3%
CC1=CC(=C2C(=O)c3ccccc3C2=O)C=C(C)O1 -31.6%
COC(=O)C(CO)NC(=O)C(C)NC(=O)CNC(=O)OCc1ccccc1 (stereo not given) 9%
CC(=O)c1c(O)ccc2c(-c3ccccc3)cc(=O)oc12 13%
O=S(=O)(Nc1cccc(-c2cn3cccnc3n2)c1)c1ccc(F)cc1 0.9%
Nc1nonc1C(=O)N/N=C/c1ccc(-c2cccc([N+](=O)[O-])c2)o1 19.7%
CC(C(=O)Nc1cc([N+](=O)[O-])ccc1Cl)N1CCN(c2ccc(O)cc2)CC1 (stereo not given) 1.4%
O=C(NCCc1ccc(F)cc1)Nc1ccccc1 -13.6%
O=c1c(Cl)c(N2CCOCC2)cnn1-c1nc2ccccc2[nH]1 -110%
CCOc1ccc(N(CC(=O)N2CCN(c3ccccc3OC)CC2)S(=O)(=O)c2ccc(F)cc2)cc1 -13%
COc1ccc(S(=O)(=O)Nc2cc(OC)c(NC(=O)c3ccco3)cc2OC)cc1 19.5%
S=C(NCc1ccccc1)NN1CCOCC1 1.7%
COc1ccc(C2C(C(=O)c3ccco3)=C(O)C(=O)N2CCCn2ccnc2)c(OC)c1 (stereo not given) -6.9%
CCN(CC)C(=O)C1CCN(S(=O)(=O)c2ccc3c(c2)CCCN3C(=O)C2CCC2)CC1 23.6%
COc1ccc(-n2c(C)cc(C(=O)COc3ccc(C)nc3[N+](=O)[O-])c2C)cc1 -5.4%
CC1CCCN(c2ncnc3c2cnn3-c2ccccc2)C1 (stereo not given) -14.2%
Oc1ccc(Br)cc1CNc1ccccn1 -10.8%
Cn1c(=O)c2c(nc(Oc3ccccc3)n2C)n(C)c1=O 4.8% and 12.7%
O=C(CSc1nnc(CNC(=O)c2ccco2)o1)Nc1ccc(OC(F)(F)F)cc1 9.8%
COc1ccccc1-c1nc(C#N)c(N2CCN(c3ccccc3)CC2)o1 -1.7%
COc1ccc(OC)c(NC(=O)c2cc3n(n2)C(C(F)(F)F)CC(c2ccc4c(c2)OCO4)N3)c1 (stereo not given) 35.2%
CCOC(=O)c1ccc(N2C(=O)C(CC(N)=O)N(NC(=O)c3cccc(F)c3)C2=S)cc1 (stereo not given) 4.2%
COc1ccc(NC(C)=O)cc1NC(=O)c1ccc2ccccc2c1 -14.6%
O=C(COC(=O)c1ccccc1O)Nc1cccc(S(=O)(=O)NC2=NCCCCC2)c1 14.9%
O=S(=O)(Nc1nccs1)c1ccc(NCc2cc(Br)cc(Br)c2O)cc1 6.8%
CCN(CC)CCCNc1ncnc2ccccc12 9.5%
NS(=O)(=O)c1ccc(NC(=O)COC(=O)CCc2ccc(S(=O)(=O)N3CCOCC3)cc2)cc1 -3%
COc1ccc(N2C(=O)NC3CC2(C)Oc2ccccc23)cc1 (stereo not given) 15.5%
Cc1ccc(C(=O)Nc2cccc(C(F)(F)F)c2)cc1Nc1cnccn1 14%
COC(=O)CNc1nc(C2CC2)nc2c1nnn2Cc1ccccc1Cl 7.3%
Cc1ccc(S(=O)(=O)NC(=O)c2cc(C)n(-c3ccccc3)c2C)cc1 13.4%
Cc1ccc(NC(=O)c2ccc3ccccc3n2)cc1S(=O)(=O)N(C)C -57.9%
COCCCNC(=O)C1CC(=O)OC1c1ccc(OC)c(OC)c1 (stereo not given) -13%
CC1CCCN(c2ccc3nc4ccccc4c(=O)n3n2)C1 (stereo not given) 4.1%
CCOC(=O)c1sc2ccccc2c1OC(=O)c1ccccc1OC 22.4%
Cc1cc(=O)[nH]c(N/N=C/c2ccc(Cl)c([N+](=O)[O-])c2)n1 -5.5%
COc1ccc(S(=O)(=O)NCc2cccnc2)cc1OC 6.9%
CCCN(CCC)c1ncnc2c1cnn2-c1ccc(OC)cc1 -123%
O=C(OCCN=C1NS(=O)(=O)c2ccccc21)c1ccncc1 -0.9%
CCN(CC)S(=O)(=O)c1ccc(/C(O)=C2/C(=O)C(=O)N(CCOC)C2c2ccccc2)cc1 (stereo not given) 8.8%
CCCC(=O)N(CCN1CCOCC1)c1nc2c(OCC)cccc2s1 5.2%
Cc1cc(C=C2C(=O)c3ccccc3C2=O)c(C)n1-c1ccccc1 5.9%
Cc1cccc(-n2ncc3c(N(C)Cc4ccccc4)ncnc32)c1 -120%
Cn1c(=O)c2c(nc(CN3CCN(c4ccccc4F)CC3)n2CCN2CCOCC2)n(C)c1=O 9%
CC(C)CNC(=O)COC(=O)c1c2c(nc3ccccc13)CCC2 6.3%
OCCN1CCN(Cc2cc(Cl)c3cccnc3c2O)CC1 -47.1%
O=C(N/N=C/c1cccc(O)c1)c1ccc(COc2ccc3c(c2)CCC3)o1 -30.7%

inhibition, active:
COc1cc(SC)ccc1C(=O)Nc1nc(C)cs1 72.2%
CCOc1cccc(/C=N/NC(=O)c2cc(C3CC3)[nH]n2)c1O 63.2%
COc1ccc(Cc2nnc(SCc3ccc([N+](=O)[O-])cc3)o2)cc1 56.9%
C=CCn1c(-c2cccn(Cc3ccc(Cl)cc3)c2=O)n[nH]c1=S 50.3%
c1ccc(CNc2ncnc3ccccc23)cc1 55.3%
O=c1c2ccccc2cnn1-c1nc2ccccc2[nH]1 87.6%
Brc1ccc2ncnc(NCc3ccccc3)c2c1 79%
Cc1nc(SCc2ccc(C(=O)O)cc2)nc2c1CCCC2 54.6%
CCN1C(=O)/C(=C/c2ccc(OCc3ccc(C(=O)O)cc3)c(Cl)c2)NC1=S 57.5%
CCC(C)(C)C1CCC2(CC1)NC(=O)N(CC(=O)N(C)CC(=O)Nc1ccccc1C(F)(F)F)C2=O (stereo not given) 52.8%
O=C(CSc1ccc(Cl)cc1)N/N=C/c1ccc([N+](=O)[O-])o1 69.6%
Cc1oc(-c2ccc(Cl)cc2)nc1CS(=O)CC(=O)NCCCN1CCN(Cc2ccccc2)CC1 (stereo not given) 61.5%
C=C(C)COc1ccc2c(C)c(CC(=O)N3C[C@H]4C[C@@H](C3)c3cccc(=O)n3C4)c(=O)oc2c1C 51.9%
